Activation data for 30 compounds are collected here from PubChem BioAssay AID574 (The Scripps Research Institute Molecular Screening Center, 2007).

Among all 65,000 compounds or so, about 450 (0.69%) were called active. Only a selection was taken, and actives are over-represented in it overall. Unmarked numbers belong to inactive results.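 The calls were made as follows: active = activation above a set limit, the screen-wide mean activation plus 3 SD (cut at about 8.5% in these data); inactive = the rest.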

Chain of 5-hydroxytryptamine receptor 1E (Homo sapiens) (P28566 whole entry, looked up): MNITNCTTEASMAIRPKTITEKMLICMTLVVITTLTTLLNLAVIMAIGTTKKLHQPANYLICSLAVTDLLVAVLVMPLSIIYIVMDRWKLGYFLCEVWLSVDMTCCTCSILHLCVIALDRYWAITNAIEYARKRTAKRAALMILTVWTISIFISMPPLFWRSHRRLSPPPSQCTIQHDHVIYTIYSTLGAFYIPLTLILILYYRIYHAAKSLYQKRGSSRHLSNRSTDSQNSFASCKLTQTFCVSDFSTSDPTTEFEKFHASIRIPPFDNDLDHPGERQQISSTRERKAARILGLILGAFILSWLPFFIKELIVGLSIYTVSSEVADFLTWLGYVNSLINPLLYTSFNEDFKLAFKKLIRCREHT

The assay addresses 5-hydroxytryptamine receptor 1E (Homo sapiens) (UniProt P28566). Nature of the assay: activation of human serotonin 5HT1E receptor – cell-based, HTS, primary screen (AID 574).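 Also: 100% = positive control agonist at 1 µM giving full maximal response.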 The conditions noted are these: CHO 5-HT1E Ga15 NFAT-bla reporter, FRET; at 6 µM; hits give high values; 0% DMSO wells, 100% control agonist wells.
On to `CCn1c(CNc2ccc(OC)cc2)nnc1SCC(=O)c1ccc(OC)cc1`, for which the activation was 0.6%.
For the compound `CCCCC(CCC(=O)Nc1ccc(C(=O)OCC)cc1)C(=O)O` (stereo not given), the activation is -0.3%.
Next, `COc1ccc(C(=O)N(Cc2ccc(N(C)C)cc2)C2CCS(=O)(=O)C2)cc1` (stereo not given): 0.3%.
The result for `COC(=O)c1ccc(CSc2nc3ccccc3c(=O)n2-c2cccc(OC)c2)o1` reads 1.3%; that for `COc1ccccc1C(=O)N1CCN=C1SCc1cccnc1`, -0.4%.
In the case of `Cc1cc(C(=O)OCC(=O)c2c(N)n(C)c(=O)n(C)c2=O)c(C)o1`, the activation was 0.7%.
Turning to `CC(c1ccccc1)n1c(NCCCn2ccnc2)nc2c1c(=O)[nH]c(=O)n2C` (stereo not given), the activation is -0.6%.
With `COc1cccc(-c2nc3n(n2)C(c2ccccc2Cl)C(C(N)=O)=C(C)N3)c1` (stereo not given), the activation was -0.2%.
As to `O=S(=O)(NCc1ccccc1Cl)c1cnc[nH]1`, the activation is 0.3%.
For `CC1(C)C/C(=C(/C#N)C(N)=O)CCO1`, the activation is -0.1%.
As for `COC(=O)COc1ccc(S(=O)(=O)N2CCOCC2)cc1`, the activation is -0.6%.
Next, `O=C(CCn1c(=S)[nH]c2ccccc2c1=O)NCCCN1CCCC1=O`: -0.3%; `O=C(CC(Cc1ccccc1)C(=O)O)NCCc1ccc2c(c1)OCO2` (stereo not given): 10.3% (active).
With `Cc1nc(NC(CC(C)C)C(=O)O)c2nc(C)oc2n1` (stereo not given), the activation was -1.1%.
For `Cc1nnc(SCc2ccc(C(=O)c3ccc(Cl)cc3)o2)n1-c1ccccc1`, the activation is 0.9%.
The result for `O=C1NC(c2ccncc2)Nc2sc3c(c21)CCCC3` (stereo not given) reads 0.1%; that for `NS(=O)(=O)c1cc2c(cc1Cl)NC(C(Cl)Cl)NS2(=O)=O` (stereo not given), -0.1%.
Regarding `Cc1cccc(NC(=O)CSc2nnc(CCCCCNC(=O)OC(C)(C)C)o2)c1C`, the activation was -1.3%.
For the compound `CCNc1nc(NCC)nc(N(C)n2cnnc2)n1`, the activation is 1.1%.
The result for `COc1ccc(N2C(=O)CCC(C(=O)Nc3ccccn3)C2c2ccc(OC)c(OC)c2)cc1` (stereo not given) reads 2.5%; that for `COc1ccccc1-n1cnc2cc(C(=O)NCC3CCCO3)ccc21` (stereo not given), 0%; that for `O=C(Cn1cc2c(n1)CCCCC2)NCCN1CCOCC1`, 9.7% (active).
Next, `COC(=O)C(C)C1Sc2ccccc2NC1=O` (stereo not given): 0.6%.
The result for `CCSc1nc(=S)n(CC)c(C)c1C(C)=O` reads -0.3%; that for `O=C(Nc1ccccc1C(F)(F)F)c1cc(-c2ccc(O)cc2)on1`, 0.1%.
Regarding `CC(C)Cn1c(CCC(=O)O)ccc1-c1cccs1`, the activation is 0.6%.
For `NC(CSC12CC3CC(CC(C3)C1)C2)C(=O)O` (stereo not given), the activation was 0.4%.
The result for `CCOCC(=O)NCc1ccc2c(c1)cc(C)n2C` reads 0.7%; that for `CCc1ccc(Nc2ncc3c(n2)CC(c2ccco2)CC3=O)cc1` (stereo not given), -0.5%.
Turning to `CCOC(=O)N1CCN(C(=O)c2cnc3n(c2=O)CCS3)CC1`, the activation was 4.1%.
